This passage reports normalised cell viability results from the supplement of paper PMC8285479.

SMILES strings stand for the structures. Where a name gives a salt, the structure may show the parent alone. ± gives the standard deviation of the averaged measurements. Over roughly 1,900 compounds, “normalised cell viability (NPI; 0 = phenylarsine oxide control, 1 = DMSO control)” has its median near 1; the lowest 2% begin near 0.039. This excerpt belongs to a sample that is enriched for the lowest values.

This experiment has as its system NCI-H1944. Nature of the experiment: normalised cell viability (NPI; 0 = phenylarsine oxide control, 1 = DMSO control) (fraction of DMSO control); NCI-H1944 is a non-small cell lung cancer line; higher = more viable cells (less compound toxicity). Conditions: 6 days.
Setting [1] is: glucocorticoid arm: hydrocortisone 2.75 uM co-treatment, compound 1 µM.
The mark [2] stands for this setting: glucocorticoid arm: hydrocortisone 2.75 uM co-treatment, compound 5 µM.
Where [3] appears, read: glucocorticoid arm: hydrocortisone 2.75 uM pre-treated 2 days and continued, compound 1 µM.
Where [4] appears, read: glucocorticoid arm: hydrocortisone 2.75 uM pre-treated 2 days and continued, compound 5 µM.
The mark [5] stands for this setting: glucocorticoid arm: vehicle, compound 1 µM.
[6] abbreviates: glucocorticoid arm: vehicle, compound 5 µM.
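Also: CTB read-out in 384-well plates, triplicate wells, NPI normalised per plate against 1 µM phenylarsine oxide (0) and 0.1% DMSO (1) controls.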

In the case of `CN(C)CCOc1ccc(-c2nc(-c3ccncc3)c(-c3ccc4c(c3)CC/C4=N\O)[nH]2)cc1`, the normalised cell viability came to 1.103 ± 0.0058 under setting [1]; 1.16 ± 0.032 under setting [2]; 1.07 ± 0.011 under setting [3]; 1.11 ± 0.021 under setting [4]; 1.013 ± 0.0058 under setting [5]; 1 ± 0.05 under setting [6].

For the molecule `O=[N+]([O-])c1ccc(CSc2ncnc3c2ncn3[C@@H]2O[C@H](CO)[C@@H](O)[C@H]2O)cc1` [S-(4-Nitrobenzyl)-6-thioinosine], the normalised cell viability amounted to 0.9813 ± 0.0047 under setting [1]; 0.968 ± 0.027 under setting [2]; 0.987 ± 0.018 under setting [3]; 0.996 ± 0.059 under setting [4]; 0.9973 ± 0.0046 under setting [5]; 0.9917 ± 0.0097 under setting [6].

Regarding `Nc1c(O)cc(O)cc1C=Cc1ccc(O)cc1` [Aminoresveratrol sulfate], the normalised cell viability reads like this: under setting [1], 1 ± 0.015; under setting [2], 1.01 ± 0.02; under setting [3], 1.01 ± 0.015; under setting [4], 1.01 ± 0.014; under setting [5], 0.9937 ± 0.0027; under setting [6], 1.01 ± 0.012.

In the case of `CC(C)C(=O)Oc1ccc(CO)cc1[C@H](CCN(C(C)C)C(C)C)c1ccccc1` [Fesoterodine Fumarate], the normalised cell viability was 1.002 ± 0.0076 under setting [1]; 0.966 ± 0.019 under setting [2]; 1 ± 0.025 under setting [3]; 0.984 ± 0.04 under setting [4]; 1.001 ± 0.009 under setting [5]; 1 ± 0.016 under setting [6].

For `NCCC1CCCC(CCN)N1` (stereo not given) [MDL 26,630 trihydrochloride], the normalised cell viability was 0.9937 ± 0.0075 under setting [1]; 0.981 ± 0.021 under setting [2]; 0.9927 ± 0.0075 under setting [3]; 1.04 ± 0.11 under setting [4]; 0.9923 ± 0.0042 under setting [5]; 1 ± 0.011 under setting [6].

For the molecule `NC1(C(=O)O)CCCCC1` [1-Amino-1-cyclohexanecarboxylic acid hydrochloride], the normalised cell viability reads like this: under setting [1], 0.998 ± 0.011; under setting [2], 0.9907 ± 0.0081; under setting [3], 0.9927 ± 0.0049; under setting [4], 0.991 ± 0.013; under setting [5], 0.9913 ± 0.009; under setting [6], 0.999 ± 0.011.

With `N#C/C(=C/c1ccc(O)c(O)c1)C(=O)N1CCc2ccccc21` [Tyrphostin AG 528], the normalised cell viability under setting [1] worked out at 0.993 ± 0.0089; the normalised cell viability under setting [2] worked out at 0.987 ± 0.032; the normalised cell viability under setting [3] was determined as 1.02 ± 0.031; the normalised cell viability under setting [4] is 0.9767 ± 0.0095; the normalised cell viability under setting [5] is 1.003 ± 0.0058; the normalised cell viability under setting [6] amounted to 1.02 ± 0.01.

For the molecule `NCCCCC(=O)O` [5-Aminovaleric acid hydrochloride], the normalised cell viability runs as follows: under setting [1], 0.9807 ± 0.0096; under setting [2], 0.99533 ± 0.00058; under setting [3], 0.9797 ± 0.0035; under setting [4], 0.9945 ± 0.00071; under setting [5], 0.992 ± 0.0066; under setting [6], 0.9927 ± 0.0032.

`NCCCCCC(=O)O` [6-Aminohexanoic acid]: the normalised cell viability was 0.9763 ± 0.0095 under setting [1]; 0.972 ± 0.022 under setting [2]; 1 ± 0.011 under setting [3]; 0.971 ± 0.041 under setting [4]; 0.99 ± 0.019 under setting [5]; 0.9787 ± 0.0067 under setting [6].

For the molecule `NCC(=O)CCC(=O)O` [Aminolevulinic acid hydrochloride; Aminolevulinic acid], the normalised cell viability runs as follows: under setting [1], 1.04 ± 0.021; under setting [2], 0.0671 ± 0.0064; under setting [3], 1.023 ± 0.0058; under setting [4], 0.486 ± 0.037; under setting [5], 1.001 ± 0.0081; under setting [6], 0.00332 ± 0.0013.

Regarding `[Cl-].[Li+]` [Lithium Chloride], the normalised cell viability was determined as 1.007 ± 0.0058 under setting [1]; 0.998 ± 0.013 under setting [2]; 1.01 ± 0.013 under setting [3]; 1.01 ± 0.018 under setting [4]; 1.01 under setting [5]; 1.002 ± 0.0072 under setting [6].

For the molecule `C[C@]12CC[C@@H]3c4ccc(O)cc4CC[C@H]3[C@@H]1CC[C@@H]2O` [beta-Estradiol], the normalised cell viability worked out at 0.9927 ± 0.005 under setting [1]; 0.954 ± 0.022 under setting [2]; 0.9937 ± 0.0055 under setting [3]; 0.962 ± 0.028 under setting [4]; 0.9753 ± 0.0031 under setting [5]; 0.9807 ± 0.0032 under setting [6].

Take `C[C@]12CC[C@@H]3c4ccc(O)cc4CC[C@H]3[C@@H]1C[C@@H](O)[C@@H]2O` [Estriol]: the normalised cell viability was determined as 1.02 ± 0.011 under setting [1]; 1.01 ± 0.014 under setting [2]; 1.01 ± 0.01 under setting [3]; 1.02 ± 0.021 under setting [4]; 1.007 ± 0.0058 under setting [5]; 1.01 ± 0.011 under setting [6].

On to `CNC(=O)[C@H]1O[C@@H](n2cnc3c(NCc4ccc(N)cc4)ncnc32)[C@H](O)[C@@H]1O`, for which the normalised cell viability is, setting by setting: under setting [1], 1.01 ± 0.012; under setting [2], 0.9953 ± 0.0081; under setting [3], 0.997 ± 0.003; under setting [4], 1; under setting [5], 0.9873 ± 0.0091; under setting [6], 1.001 ± 0.0085.

For `C[C@@H](Oc1ccc(Oc2cnc3ccc(Cl)cc3n2)cc1)C(=O)O`, the normalised cell viability reads like this: under setting [1], 1.004 ± 0.0098; under setting [2], 0.88 ± 0.023; under setting [3], 0.858 ± 0.29; under setting [4], 1.05 ± 0.015; under setting [5], 1.027 ± 0.0058; under setting [6], 0.522 ± 0.054.

Regarding `CNCC[C@@H](Oc1ccc(C(F)(F)F)cc1)c1ccccc1` [R-(-)-Fluoxetine hydrochloride], the normalised cell viability by setting is: under setting [1], 0.999 ± 0.011; under setting [2], 0.92 ± 0.014; under setting [3], 1.013 ± 0.0058; under setting [4], 1.02 ± 0.029; under setting [5], 0.995 ± 0.0036; under setting [6], 0.9947 ± 0.005.

Regarding `N#Cc1ccc2[nH]c(O)c(-c3ccc(CN4CCOCC4)cn3)c2c1`, the normalised cell viability worked out at 1.11 ± 0.021 under setting [1]; 1.24 ± 0.021 under setting [2]; 1.053 ± 0.0058 under setting [3]; 1.11 ± 0.023 under setting [4]; 1.02 ± 0.011 under setting [5]; 1.05 ± 0.015 under setting [6].

Regarding `CN1CC2c3ccccc3Oc3ccc(Cl)cc3C2C1` (stereo not given) [Asenapine], the normalised cell viability is, setting by setting: under setting [1], 1.002 ± 0.0072; under setting [2], 1.02 ± 0.024; under setting [3], 1.01 ± 0.011; under setting [4], 1.01 ± 0.028; under setting [5], 0.995 ± 0.0087; under setting [6], 1 ± 0.0092.

Take `CN(C)CCC(c1ccc(Br)cc1)c1ccccn1` (racemic) [(±)-Brompheniramine maleate]: the normalised cell viability stood at 1.001 ± 0.0081 under setting [1]; 1.03 ± 0.017 under setting [2]; 1.013 ± 0.0058 under setting [3]; 1.04 ± 0.014 under setting [4]; 1.013 ± 0.0058 under setting [5]; 1.02 ± 0.01 under setting [6].

`CC(C)C[C@H](NP(=O)(O)O[C@H]1O[C@H](C)[C@@H](O)[C@H](O)[C@@H]1O)C(=O)N[C@@H](Cc1c[nH]c2ccccc12)C(=O)O` [Phosphoramidon disodium]: the normalised cell viability is, setting by setting: under setting [1], 0.9937 ± 0.0061; under setting [2], 1.01 ± 0.02; under setting [3], 1.01 ± 0.016; under setting [4], 0.999 ± 0.011; under setting [5], 0.991 ± 0.0044; under setting [6], 0.9847 ± 0.0081.

Take `S=C(S)OC1CC2CC1C1CCCC21` [D-609 potassium]: the normalised cell viability came out at 1.02 ± 0.01 under setting [1]; 1.03 ± 0.017 under setting [2]; 1.04 ± 0.02 under setting [3]; 1.04 ± 0.01 under setting [4]; 1.03 ± 0.011 under setting [5]; 1.03 under setting [6].

For the molecule `Cn1c(=O)c2nc[nH]c2n(C)c1=O` [Theophylline], the normalised cell viability by setting is: under setting [1], 1.001 ± 0.0085; under setting [2], 1.01 ± 0.01; under setting [3], 1.02 ± 0.021; under setting [4], 0.9943 ± 0.0049; under setting [5], 0.99 ± 0.0087; under setting [6], 0.9907 ± 0.0038.

As for `O=C1OC(=O)[C@H]2[C@@H]1[C@@H]1CC[C@H]2O1` [Norcantharidin], the normalised cell viability under setting [1] was found to be 1.007 ± 0.0058; the normalised cell viability under setting [2] was 1.03 ± 0.02; the normalised cell viability under setting [3] came to 1.02 ± 0.011; the normalised cell viability under setting [4] came to 0.924 ± 0.23; the normalised cell viability under setting [5] worked out at 0.9903 ± 0.0011; the normalised cell viability under setting [6] is 1 ± 0.022.

As to `O=C(Cc1ccc(-c2ccc(OCCN3CCOCC3)cc2)cn1)NCc1ccccc1`, the normalised cell viability was determined as 0.235 ± 0.021 under setting [1]; 0.258 ± 0.015 under setting [2]; 0.464 ± 0.041 under setting [3]; 0.518 ± 0.077 under setting [4]; 0.0379 ± 0.0028 under setting [5]; 0.0359 ± 0.0039 under setting [6].

Regarding `Cc1ccc(-n2nc(C(C)(C)C)cc2NC(=O)Nc2ccc(OCCN3CCOCC3)c3ccccc23)cc1` [BIRB 796 (Doramapimod)], the normalised cell viability under setting [1] was found to be 0.806 ± 0.012; the normalised cell viability under setting [2] worked out at 0.826 ± 0.03; the normalised cell viability under setting [3] is 0.775 ± 0.019; the normalised cell viability under setting [4] was 0.816 ± 0.034; the normalised cell viability under setting [5] was determined as 0.995 ± 0.005; the normalised cell viability under setting [6] turned out to be 1.017 ± 0.0058.
